Screening results from PubChem BioAssay.
Sa RN4220 lethal: kills Staphylococcus aureus RN4220. S. aureus RN4220 growth, OD600, 16 h. inhibition, % (no concentration beside the values). actives 0.33% (n = 330,000). AID 1259311; in the data active = inhibition above about 85%
MazF activator: activators of E. coli MazEF toxin-antitoxin RNase; activation, % at 20 µM; actives 0.32% (n = 350,000); FAM/BHQ RNA-DNA oligo cleavage fluorescence, 5 h; AID 504720; P0AE70; in the data active = activation above about 50%
Target sequence (P0AE70 whole entry, looked up): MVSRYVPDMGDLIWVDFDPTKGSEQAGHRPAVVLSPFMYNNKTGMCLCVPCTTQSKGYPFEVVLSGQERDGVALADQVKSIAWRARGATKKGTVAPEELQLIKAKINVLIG
TcdB inh: TcdB glycohydrolase inhibition | AID 652162 | TcdB glycohydrolase enzymatic assay, plate reader | P18177 | actives 0.24% (n = 350,000) | inhibition, % at 9.99 µM; in the data active = inhibition above about 10%
Mtb hypoxia inh: Mtb hypoxia fluorescent reporter inhibition | M. tuberculosis hypoxia-regulated fluorescent reporter, fluorescence | fluorescence inhibition, % (no concentration beside the values) | actives 0.1% (n = 300,000) | AID 1159583; in the data active = fluorescence inhibition mostly above about 23%, no sharp cut-off; inactive = mostly below about 17%
PfHsp40 yeast: restores yeast growth despite PfHsp40 toxicity. S. cerevisiae expressing PfHsp40, growth rescue, ATP luminescence. actives 0.68% (n = 340,000). AID 504582. growth rescue, % at 12.5 µM; in the data active = growth rescue above about 28%, passing the limit was not always enough;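 also: yeast W303a lacking pdr1 and pdr3 grown in galactose medium; growth measured after three days at 30 °C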
ugtP null kill: compounds lethal to S. aureus RN4220 ugtP deletion mutant. OD600 growth, 16 h. growth inhibition, % (test concentration not listed). actives 0.54% (n = 330,000). AID 1259309; in the data active = growth inhibition above about 68%
Hits are given with their value; – = inactive; · = no result shown; + = active, no number. Compounds with a hit are over-represented: about 1.3% of the library has one in this group of screens.

SMILES	Sa RN4220 lethal	MazF activator	TcdB inh	Mtb hypoxia inh	PfHsp40 yeast	ugtP null kill
Cc1ccccc1S(=O)(=O)N(C)C[C@@H]1OCc2ccccc2-c2ccccc2C(=O)N([C@H](C)CO)C[C@H]1C	·	·	–	·	·	·
O=S(=O)(NC1CCCCCCC1)c1ccc(F)cc1	–	–	12.3	–	·	–
COc1nc(NCCc2ccc(OC)c(OC)c2)nc(OC)n1	–	–	·	·	–	–
COc1ccccc1-c1sc2cc3c(cc2c1-c1ccc(OCCN2CCCCC2)cc1)OCO3	–	–	–	–	43	–
CCOCCCNC(=O)c1cc2c(s1)-c1ccccc1SC2	–	–	–	–	–	–
CCOc1ccc(N2CC(C(=O)NC(C)C)CC2=O)cc1 (configuration not stated)	–	–	·	–	–	–
Brc1ccc(Cn2c(-c3ccc(Br)o3)nc3ccccc32)o1	–	–	·	–	56	–
O=C(NN=C/C=C/c1ccc2c(c1)OCO2)c1ccc(F)cc1	–	·	·	–	·	–
COc1ccc(N/N=C(\C#N)C(=N)SCc2ccccc2)cc1	·	–	–	·	209	·
Cc1ccc(SCCNC(=S)Nc2ccccc2)cc1	–	–	·	·	–	–
CCc1ccc(NC(=O)CSc2ccccn2)cc1	–	–	–	–	62	–
Cc1cccc(C(=O)CC(=O)c2cc(Cl)ccc2O)c1	100	–	·	–	82	100
O=C(Cn1ccc(NC(=O)OCc2ccccc2)nc1=O)NCc1ccc2c(c1)OCO2	–	58	–	–	–	–
Cc1ccc2c(Cl)cc(Cl)c(O)c2n1	99	–	–	–	–	99
COc1ccc(/C=C2\CCCC(C(=O)C(F)(F)F)=C2O)cc1	–	475	·	·	–	–
CO[C@@]1(NC(=O)C2SC(=C(C(N)=O)C(=O)O)S2)C(=O)N2C(C(=O)O)=C(CSc3nnnn3C)CSC21 (some centres not stated)	100	·	·	–	·	100
CNCC(Cc1ccccc1)NCC(CC1CCCCC1)NCCCc1ccccc1 (configuration not stated)	85	·	·	·	·	–
Cc1[nH]n(-c2ccccc2)c(=O)c1/C=N/NC(=O)c1ccc(O)cc1O	·	–	–	·	52	·
COC(=O)C(C=NO)NC(=O)c1ccccc1 (configuration not stated)	–	·	·	–	·	–
O=C(Cn1c(-c2ccccn2)nc2ccccc21)NN=Cc1ccccn1	–	·	·	–	·	–
O=c1c(-c2cc3ccccc3o2)[n+]([O-])c2ccccc2n1OCc1ccccn1	–	119	·	–	–	–
CC(=NNC(=O)c1ccccc1)c1c(C)[nH]n(-c2ccccc2)c1=O	–	·	·	–	·	–
Cc1ccccc1S(=O)(=O)NCC[C@@H]1CC[C@@H](NC(=O)Nc2cccc(Cl)c2)[C@H](CO)O1	·	·	–	·	·	·
C[C@H]1CN([C@@H](C)CO)S(=O)(=O)c2ccc(-c3cccc(C#N)c3)cc2O[C@@H]1CN(C)Cc1cccc(F)c1	·	·	–	·	·	·
O=C(NNC(=O)c1cc2ccccc2cc1O)Nc1ccc(F)cc1F	–	–	–	–	–	–
SMILES	Sa RN4220 lethal	MazF activator	TcdB inh	Mtb hypoxia inh	PfHsp40 yeast	ugtP null kill
Cc1cccc(OCc2n(CC(=O)OC3CC(C)CCC3C(C)C)c3ccccc3[n+]2C)c1 (configuration not stated)	·	–	·	·	·	·
Cc1ccc(NC(=O)C2=C(c3ccccc3)S(=O)(=O)CCS2(=O)=O)cc1	–	–	–	–	–	100
Cc1ccc(NC(=O)N2CCCCC2)cc1NC(=O)N1CCCCC1	–	–	–	–	–	–
Cc1cccc(C)c1OCC(=O)Nn1c(COc2ccccc2)nc2ccccc2c1=O	–	–	·	–	–	–
O=[N+]([O-])c1ccc(Cl)c(C=NN2CCN(Cc3ccccc3Cl)CC2)c1	–	·	·	·	·	–
CN1CCN(c2ccc([N+](=O)[O-])c3no[n+]([O-])c23)CC1	–	–	–	–	–	98
O=C(NCc1nc(-c2ccc(C(F)(F)F)cc2)no1)Nc1ccc(F)cc1F	–	–	–	–	–	–
C/C(=N\NC(N)=S)c1ccc2c(c1)OCCO2	·	–	12	·	–	·
CCOc1ccc(-n2c(O)c(/C=C3\C=Nc4ccccc43)c(=O)[nH]c2=O)cc1	–	120	–	–	–	–
C[C@H](CO)N1C[C@H](C)[C@@H](CN(C)Cc2ccc(Cl)c(Cl)c2)Oc2ccc(NC(=O)C3CCCCC3)cc2CC1=O	·	·	–	·	·	·
O=C(Nc1ccc([N+](=O)[O-])cc1)C1CC1(c1ccccc1)c1ccccc1 (configuration not stated)	–	–	·	–	–	–
CO[C@@H]1CN(C)C(=O)c2ccc(NC(=O)NC(C)C)cc2OC[C@H](C)N(CCC(F)(F)F)C[C@@H]1C	·	·	–	·	·	·
